# Columns and labels:
# Settings in all cases: concentration: 1 μM,replicates: in singlicate; n = 1
# MTOR = system: MTOR
# MUSK = system: MUSK
# MYLK2 = system: MYLK2
# MYLK4 = system: MYLK4
# MYLK = system: MYLK
# MYO3A = system: MYO3A
# MYO3B = system: MYO3B
# NDR1 = system: T1, NDR1
# T1 construct: gene STK38
# NDR2 = system: NDR2
# NEK10 = system: NEK10
# 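Also: KINOMEscan kinase panel screen.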
SMILES,%Inh (MTOR) [%],%Inh (MUSK) [%],%Inh (MYLK2) [%],%Inh (MYLK4) [%],%Inh (MYLK) [%],%Inh (MYO3A) [%],%Inh (MYO3B) [%],%Inh (NDR1) [%],%Inh (NDR2) [%],%Inh (NEK10) [%]
Cc1ccc(CC(=O)N2CCc3cc(-c4cn(C)c5ncnc(N)c45)ccc32)cc1 [GSK2634758],32,0,87,0,0,0,9,18,8,0
Cc1cccc2c(-c3ccncc3)c(-c3ccc(F)cc3)nn12.Cl [GW461487],0,7,2,0,14,8,0,25,0,14
Cc1cccc(-c2nc(Nc3ccncc3)c3sccc3n2)n1 [GW869641],75,0,4,0,35,9,21,35,0,24
CS(=O)(=O)Nc1ccc(-c2ccnc3[nH]ccc23)cc1 [GSK993273],9,24,27,95.5,43,0,0,20,6,71
Nc1nccc(-c2ccc3c(N)n[nH]c3c2)n1 [GSK1034945],0,9,85,83,21,8,0,0,0,0
COc1cccc(CNC(=O)NC2CCN(c3ccnc(Nc4cc(OC)c(OC)c(OC)c4)n3)C2)c1 (centres unmarked) [GSK1379765],31,83,11,9,20,27,0,15,0,14
Cl.Cl.NC[C@H](CC1CCCCC1)NC(=O)c1ccc(-c2ccnc3[nH]ccc23)s1 [GSK1581428],14,61,62,99.9,66,0,0,95.8,79,17
COc1cc2c(Nc3ccc(NC(=O)c4ccccc4)cc3)ncnc2cc1OCCCN1CCOCC1 [GSK301329],15,13,0,0,2,0,0,5,0,3
CN1CCN(CCCNc2nccc(-c3c(-c4ccc(F)cc4)nn4cc(C(N)=O)ccc34)n2)CC1 [GW622475],5,6,10,5,26,10,0,33,0,25
O=C(Nc1n[nH]c2cc(-c3ccco3)ccc12)C1CC1 [SB-737447],0,0,86,6,44,14,0,0,22,0
O=C(Nc1cccc(Oc2ccc3nccn3n2)c1)Nc1cccc(C(F)(F)F)c1,23,51,0,0,0,0,3,0,0,0
Cc1n[nH]c2cc(Nc3ccnc(Nc4cccc(CN5CCOCC5)c4)n3)ccc12 [GW682569],14,15,9,17,21,22,0,25,14,9
NC(=O)c1ccc(-c2cc3ncnc(SCC(=O)O)c3s2)cc1,39,0,0,0,0,0,3,31,0,0
CCNCC(Cc1ccccc1)NC(=O)c1cc(Br)c(-c2ccnc3[nH]ccc23)s1.Cl.Cl (centres unmarked) [GSK1383280],8,2,22,86,73,15,0,99.8,52,0
O=C(Nc1ccc(Oc2ccc3nc(NC(=O)C4CC4)cn3n2)c(F)c1)c1cccn(-c2ccccc2)c1=O,21,99.5,0,0,0,0,0,3,0,0
COc1cc2ncn(-c3cc(OCC4CCCCC4)c(C(N)=O)s3)c2cc1OC [GSK204559],7,4,9,85,20,0,0,11,0,4
COc1cccc(C2=C(Nc3cccc(Cl)c3)C(=O)NC2=O)c1 [SB-341556],8,9,0,23,0,0,0,0,0,73
